Screens (PubChem)
Hits are enriched below; roughly 2.3% of the tested compounds scored in any of these assays.
Rango dissoc inh: inhibitors of RanGTP-induced Rango-importin beta complex dissociation; Biochemical FRET Rango-importin beta, RanGTP-induced dissociation; Potency, µM (doses to about 46.1 µM), without a hit: at the top dose activity change, negative = inhibition; 340,000 tested, 0.071% active; calls by dose curve; further: % of control where 0% means no effect; nearly all actives have a fitted effect of over 45% in size
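Rango/importin beta premix (0.1/0.25 uM final), PBS + 1 mM DTT + 0.02% Tween-20 + 0.1% BSA; cpd 5 min RT; FRET pre-read; + RanGTP-RCC1 (0.6 uM Ran, 2 mM GTP, 0.2 uM RCC1); 45 min RT; FRET post-read, ex 430, em 486/530 nm.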
Nrf2 activator: Nrf2 pathway activation | 410,000 tested, 0.31% active | AID 624171 | Potency, µM (highest dose often 46.1 µM), for inactives: at the highest dose activation, most hits filed as activators | AREc32 ARE-luciferase reporter (MCF7-derived line), luminescence, 24 h; further: % of control where 0% means no effect; nearly all actives have a fitted effect of over 65% in size
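Luminescent ARE reporter assay in AREc32_Fluc cells: overnight plating at 37 deg C, 24 hr compound incubation, Steady-Glo added, 30 min RT before reading.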
A549 tox-1: A549 cytotoxicity, counter-screen for Nrf2 inhibitors; A549 ARE-Fluc cells, CellTiter-Fluor viability, 18-24 h; Potency, µM (titrated, usually from 46 µM), for inactives: top-dose activity change, negative = cytotoxicity, usual class: inhibitors; 390,000 tested, 0.16% active; AID 504648; further: on the % scale 0 is the no-effect control and ±100 the full control effect
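A549 ARE-Fluc cells in 5% FBS OPTI-MEM, 5000 cells/well, rested 2 h then exposed to compounds in concentration-response for 18-24 h at 37 °C. Viability by CellTiter-Fluor fluorescence (Ex 405/Em 525) after 30 min; luciferase luminescence (BugLite, 15 min, RT) read afterwards.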
Nrf2 block: inhibitors of Nrf2 signaling; 360,000 tested, 2.1% active; A549 ARE-Fluc reporter, luciferase luminescence, 18-24 h; Potency, µM (series often up to 46 µM), without a hit: at the highest dose activity change, negative = inhibition, actives largely listed as inhibitors; further: on the % scale 0 is the no-effect control and ±100 the full control effect; nearly all actives have a fitted effect of over 60% in size
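Two sequential reads on A549 ARE_Fluc cells exposed to compound for 18-24 h: a CellTiter-Fluor fluorescence read for viability, then a luciferase luminescence read for Nrf2/ARE activity.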
Rango-impB inh: prevents formation of the Rango-importin beta complex; Q14974; AID 540263; Rango CFP/YFP FRET sensor + importin beta, 45 min; Potency, µM (doses to about 92.2 µM), inactives show at the highest dose inhibition of complex formation; 340,000 tested, 0.031% active; calls by dose curve;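 further: 0% = DMSO wells and 100% = buffer wells lacking importin beta; nearly all actives have a fitted effect of over 15% in size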
Target sequence (Q14974 whole entry, looked up): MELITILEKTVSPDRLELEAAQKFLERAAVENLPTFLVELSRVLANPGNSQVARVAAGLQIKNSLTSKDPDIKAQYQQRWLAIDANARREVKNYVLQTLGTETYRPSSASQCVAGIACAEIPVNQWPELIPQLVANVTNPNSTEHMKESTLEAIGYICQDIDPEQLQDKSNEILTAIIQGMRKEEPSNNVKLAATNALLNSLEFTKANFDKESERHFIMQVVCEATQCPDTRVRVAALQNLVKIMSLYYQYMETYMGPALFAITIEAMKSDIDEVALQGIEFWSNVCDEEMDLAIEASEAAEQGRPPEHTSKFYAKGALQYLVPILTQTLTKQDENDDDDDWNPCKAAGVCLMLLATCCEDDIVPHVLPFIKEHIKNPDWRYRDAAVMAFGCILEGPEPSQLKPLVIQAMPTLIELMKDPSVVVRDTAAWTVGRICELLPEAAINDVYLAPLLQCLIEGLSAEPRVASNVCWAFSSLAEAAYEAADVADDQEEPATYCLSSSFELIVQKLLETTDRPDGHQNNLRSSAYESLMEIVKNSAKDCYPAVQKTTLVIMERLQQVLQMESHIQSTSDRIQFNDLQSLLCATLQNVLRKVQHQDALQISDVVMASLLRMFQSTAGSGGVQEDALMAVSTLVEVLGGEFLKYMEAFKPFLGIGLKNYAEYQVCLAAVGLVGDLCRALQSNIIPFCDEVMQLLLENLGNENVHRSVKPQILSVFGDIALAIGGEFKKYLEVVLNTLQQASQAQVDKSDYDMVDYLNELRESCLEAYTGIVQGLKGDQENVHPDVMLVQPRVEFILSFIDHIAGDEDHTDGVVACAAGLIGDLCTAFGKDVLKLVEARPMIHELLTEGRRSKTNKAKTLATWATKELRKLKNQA
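FRET biosensor Rango (snurportin 1 IBB between N-terminal EYFP and C-terminal Cerulean), 50 nM in PBS/1 mM DTT/0.02% Tween-20/0.1% BSA, preincubated 5 min RT with compound; 0.125 microM importin beta added, 45 min RT, CFP/YFP FRET ratio read.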
FLuc counter 3: blocks purified firefly luciferase in Nrf2 counterscreen; shares compounds with Nrf2 block; purified firefly luciferase, luminescence inhibition; Potency, µM (top dose mostly 57.5 µM), without a hit: at the highest dose activity change, negative = inhibition, most hits filed as inhibitors; 1,400 tested, 4% active; further: on the % scale 0 is the no-effect control and ±100 the full control effect; nearly all actives have a fitted effect of over 65% in size
A549 tox-2: A549 cytotoxicity, Nrf2 inhibitor counterscreen; shares compounds with Nrf2 block; A549 ARE-Fluc cells, cytotoxicity counterscreen; Potency, µM (series often up to 46.1 µM), without a hit: at the highest dose activity change, negative = cytotoxicity, usual class: inhibitors; 1,400 tested, 2% active; AID 720523;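 further: cells exposed to compounds for 18 to 24 hours; on the % scale 0 is the no-effect control and ±100 the full control effect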
Nrf2 ARE inh: confirmation of Nrf2 inhibitors in A549 ARE reporter cells; shares compounds with Nrf2 block; A549 ARE-firefly luciferase reporter, luminescence; Potency, µM (doses to about 46.1 µM), inactives show at the top dose activity change, negative = inhibition, hits mostly inhibitors; 1,400 tested, 74% active; further: on the % scale 0 is the no-effect control and ±100 the full control effect; nearly all actives have a fitted effect of over 65% in size
Starred values were filed as active, the others as inactive; ? = inconclusive; · = no result given; ! = not active in a repeat; [ ] = dose if it differs, or a comment. Unless noted, the call rests on the fitted dose curve; in most records, active means well fitted curve in the direction sought with a large enough effect; inconclusive means small, poorly fitted or top-dose-only effect, or another doubt; inactive means no such curve, though single readings can be large; an effect the other way counts as inactive or inconclusive. Potency means the concentration at half of the fitted maximal effect.

SMILES	Rango dissoc inh	Nrf2 activator	A549 tox-1	Nrf2 block	Rango-impB inh	FLuc counter 3	A549 tox-2	Nrf2 ARE inh
COc1ccc2[nH]c3c(NCCCOC(C)C)ncnc3c2c1	3.9%	0.6%	0.5%	11.7%	2.0%	·	·	·
Cn1nnc2c(N3CCN(c4cccc(Cl)c4)CC3)ncnc21	·	-0.5%	0.6%	·	·	·	·	·
O=C(Nc1ccc(S(=O)(=O)N2CCCCC2)cc1)c1ccc(CN2CCOCC2)cc1	-20.8%	-0.7%	-4.0%	4.61µM*	0.8%	-0.9%	1.6%	7.31µM*
Fc1ccc(/C=C/c2ccc3ccccc3n2)cc1	·	·	·	·	·	-24.8%	?	7.31µM*
Cc1nc(N2CCCCC2)sc1C(=O)c1cccc([N+](=O)[O-])c1	11.1%	3.1%	-14.3%	2.91µM*	1.8%	-28.4%	0.4%	-19.6%
C[C@@H]1C[C@H]2[C@@H]3CCC4=CC(=O)C=C[C@]4(C)[C@@]3(F)C(O)C[C@]2(C)[C@@]1(O)C(=O)CO (some centres undefined)	·	·	-1.5%	0.0052µM*	·	0.3%	-3.4%	0.0065µM*
COc1ccc(C(CNC(=O)c2cc(F)c(F)c(F)c2F)N2CCOCC2)cc1 (centres undefined)	-0.2%	0.2%	-2.0%	?	3.0%	·	·	·
O=C(Nc1ccc(N2CCOCC2)cc1)c1ccc(Cl)c(S(=O)(=O)N2CCCCC2)c1	-5.4%	0.4%	-7.3%	4.11µM*	0.7%	-2.3%	-2.7%	5.17µM*
Cc1ncoc1C(=O)NC1CCCc2c1cnn2-c1ccc(C(C)(C)C)cc1 (centres undefined)	0.5%	-0.1%	?	2.31µM*	4.6%	?	-6.1%	5.17µM*
Cc1[nH]c2ccc(-c3nnc(SCC(=O)c4ccc(F)cc4)o3)cc2c1C	2.5%	0.0%	-2.7%	?	0.5%	·	·	·
O=C(CCCN1C(=O)/C(=C/c2ccccc2Cl)SC1=S)NNC(=O)c1ccc(Cl)cc1	-2.0%	-1.5%	0.1%	8.2µM*	1.0%	-4.6%	-21.9%	7.31µM*
COc1ccc(OC)c(NC(=O)NNC(=O)COc2ccc(F)cc2F)c1	-9.5%	-0.5%	24.8%	7.9%	-0.2%	·	·	·
CC12Cc3ccc4ccccc4c3C=C1C[N+](C)(C)C2 (centres undefined)	-3.4%	-0.5%	-18.9%	1.3µM*	-0.5%	-0.4%	-7.1%	18.4µM*
Cc1cc(C(=O)NC2CCCc3c2cnn3-c2ccc(C(C)(C)C)cc2)n[nH]1 (centres undefined)	-6.6%	3.7%	13.1%	4.61µM*	3.5%	?	-10.7%	16.4µM*
Cc1ccc(NC(=O)c2ccc(NC(=O)C3CCCC3)cc2)c(C)c1	·	·	8.2%	1.9%	·	·	·	·
CN(CC(=O)Nc1cccc(F)c1)CC(=O)Nc1cc(S(=O)(=O)N2CCOCC2)ccc1Cl	11.4%	3.2%	-4.2%	?	-0.4%	·	·	·
COc1cc(OC)c(NC(=O)Cn2c(=O)nc(-c3ccccc3)c3ccccc32)cc1Cl	·	-0.3%	-1.0%	13.6%	·	·	·	·
N#Cc1nc(-c2ccco2)oc1N1CCN(c2cccc(Cl)c2)CC1	0.7%	-0.3%	0.3%	1.84µM*	5.4%	-22.9%	?	10.3µM*
CCOC(=O)N1CCC(Nc2cc(C)nc3c(-c4ccccc4OC)c(C)nn23)CC1	14.9%	3.1%	23.7%	9.2µM*	?	-1.0%	-25.3%	11.6µM*
C=C(c1ccc2ccccc2n1)c1cccs1	·	·	·	·	·	-5.6%	-29.7%	?
O=S(=O)(c1ccccc1)c1cnc(-c2cccnc2)nc1-c1ccccc1	0.0%	0.4%	0.1%	10.0%	3.1%	·	·	·
C=CC[n+]1c(-c2ccc(C)cc2)csc1Nc1ccc(NC(C)=O)cc1	-11.9%	2.3%	-13.3%	6.51µM*	5.3%	-25.5%	-8.3%	6.51µM*
COc1ccc(NC(=O)Cc2ccc(C)cc2)cc1S(=O)(=O)N1CCCCC1	-5.4%	0.4%	-2.4%	-20.5%	0.8%	·	·	·
O=S1(=O)N[C@@H](Cc2ccccc2)COc2cc(N3CC[C@H](O)C3)ccc21	·	-1.2%	·	·	·	·	·	·
CCOc1ccc(S(=O)(=O)NCc2ccncc2)cc1	-0.4%	0.4%	-29.4%	0.411µM*	-1.0%	-0.1%	-9.4%	0.651µM*
SMILES	Rango dissoc inh	Nrf2 activator	A549 tox-1	Nrf2 block	Rango-impB inh	FLuc counter 3	A549 tox-2	Nrf2 ARE inh
Cc1cc(C(=O)NC2CCCc3c2cnn3-c2ccc(C)c(C)c2)n(C)n1 (centres undefined)	-8.0%	-0.6%	-21.3%	0.206µM*	-1.6%	-6.7%	-10.9%	0.0231µM*
Cc1ccc(S(=O)(=O)NCc2ccncc2)cc1	3.0%	2.0%	-5.5%	2.59µM*	-3.3%	2.7%	-7.0%	18.4µM*
COc1ccc(Cn2cccc(NC(=O)Nc3cccc(C#N)c3)c2=O)cc1	-6.1%	2.8%	-9.8%	5.17µM*	-3.3%	-16.8%	5.3%	?
CCOc1ccc(C(=O)N2CC(=O)Nc3ccc(C)cc3C2c2ccc(F)cc2)cc1OCC (centres undefined)	·	-0.6%	-7.2%	7.1%[9.27 µM]	·	·	·	·
O=C1CN2CCC1C/C2=C\c1ccnc2c(Cl)cccc12 (centres undefined)	-14.3%	4.0%	-9.4%	?	1.4%	·	·	·
O=C(Oc1ccccc1N1C(=O)C2CCCCC2C1=O)c1ccc(Cl)cc1 (centres undefined)	-8.4%	-0.6%	-3.5%	4.61µM*	10.7%	-1.2%	-0.7%	6.51µM*
O=C(Nc1nncs1)c1cccc(S(=O)(=O)N2CCc3ccccc32)c1	-23.4%	-0.7%	-9.7%	?	1.6%	·	·	·
CSCCC(NC(=O)c1ccco1)C(=O)Nc1ccc(C)c(S(=O)(=O)N2CCOCC2)c1 (centres undefined)	-10.8%	0.0%	1.5%	-10.4%	2.0%	·	·	·
O=C(CSc1ncnc2c1cnn2-c1ccc(F)cc1)NC1CCCC1	-4.2%	0.5%	0.7%	5.17µM*	1.8%	-11.0%	-0.2%	?
C[C@H]1O[C@@H](O[C@H]2[C@@H](O)C[C@H](O[C@H]3[C@@H](O)C[C@H](O[C@H]4CC[C@@]5(C)[C@H](CC[C@@H]6[C@@H]5C[C@@H](O)[C@]5(C)[C@@H](C7=CC(=O)OC7)CC[C@]65O)C4)O[C@@H]3C)O[C@@H]2C)C[C@H](O)[C@@H]1O	-3.7%	-2.9%	?	0.13µM*	0.4%	2.1%	?	0.058µM*
CC(C)CCNC(=O)C(c1ccncc1)N(Cc1cccs1)C(=O)Cn1nnc(-c2ccc(F)cc2)n1 (centres undefined)	-1.7%	9.2%	?	2.59µM*	-4.6%	-2.6%	?	1.46µM*
O=S(=O)(Nc1cc(Br)cc2cccnc12)c1cccc2ccccc12	·	·	?	2.31µM*	·	-1.3%	?	7.31µM*
COc1ccc(COC(=O)C2=C(C)NC(=O)NC2c2cccc(Br)c2)cc1 (centres undefined)	-0.1%	5.9%	-5.0%	?	0.2%	1.3%	-3.8%	?
